Here are results for 38 compounds from PubChem BioAssay (NCI).

SMILES strings stand for the structures. The panel holds about 83,000 compounds, 20% with a hit somewhere; the sample as a whole holds those more often.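 Treatment: one concentration, 48 hours, 96-well format. Scoring: percent growth, with anything below 10 considered active.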 Values without a mark were called inactive. Calls of active or inactive are those of the source.

This assay relates to NCI-H522 lung. Kind of assay: NCI-60 one-dose screen, 48 h (100 = growth as untreated, 0 = no growth, -100 = all killed). The conditions noted are these: 10 µM unless noted.
As for `Cc1ccc(NC(=O)CN2CCN(c3ncnc4c3cnn4-c3ccccc3)CC2)cc1`, the growth was -41.1% (active).

With `COc1cc(OC)cc(C(=O)Nc2cccc(-c3cn(-c4ccc(S(N)(=O)=O)cc4)nn3)c2)c1`, the growth was 69.1%. On to `CCN(CC)c1ccc(/C=N/Nc2nc(-c3ccc(Br)cc3)cs2)c(O)c1`, for which the growth is 17%.

For the compound `Cn1cc(-c2cc(N)n3nc(-c4c[nH]c5ccccc45)cc3n2)c2cc(Br)cnc21`, the growth was -75.4% (active). The result for `C#C[C@]1(O)CC[C@H]2[C@@H]3CC=C4c5sc(-c6ccc(O)c(O)c6)nc5CC[C@]4(C)[C@H]3CC[C@@]21C` reads -77.1% (active); that for `Cc1ccc(NCC(=O)Cn2cc(COc3ccc(C=Nc4cnc5ccccc5c4)cc3)nn2)cc1`, 104%. Consider `CN(C)CCOc1ccc(C(=O)C2[C@H](c3ccc(Cl)cc3)[C@@H](c3ccccc3)NC23C(=O)Nc2ccccc23)cc1` (stereo partly drawn), for which the growth was 89.6%. As for `CC(C)(C)OC(=O)/C=C/c1cccc2c1C(=O)NC(C)(c1cc3cc(Cl)ccc3oc1=O)N2` (stereo not drawn), the growth is 34.9%. For the compound `CCOC(=O)/C=C/c1cccc2c1C(=O)NC(C)(c1cc3cc(Cl)ccc3oc1=O)N2` (stereo not drawn), the growth was 33.8%. On to `N=C1N=C(SCc2nc3ccccc3[nH]2)NC(=O)/C1=C/c1ccc(Cl)cc1`, for which the growth was 92.7%. Regarding `CC(C)CSc1nc(NCCc2c[nH]c3ccccc23)c(C#N)c(-c2ccccc2)n1`, the growth is 67.6%. For the compound `COc1cc(-c2cc(-c3cccc(OCC(=O)O)c3)[nH]c(=O)c2C#N)cc(OC)c1OC`, the growth was 104%. Take `COc1ccc(C(SCCNCc2cc(N(C)C)ccn2)(c2ccccc2)c2ccccc2)cc1`: the growth is -20.6% (active).

With `Cc1cccc(-c2nc(Nc3ccc(C)c(S(N)(=O)=O)c3)c3ccccc3n2)c1`, the growth was -30.5% (active).

In the case of `Cn1cc(-c2cc(N)n3nc(-c4cn(C)c5ccccc45)cc3n2)c2cc(Br)ccc21`, the growth is -62.7% (active). As to `CC12CC[C@@H]3[C@]4(C)COC(c5cn[nH]c5-c5cccc(Cl)c5)O[C@@H]4CC[C@@]3(C)[C@@H]1CC(C1=CCOC1=O)O2` (stereo partly drawn), the growth was 26.8%. Turning to `Cc1ccc(C2CC(c3ccc(S(=O)(=O)NCCNc4nc(Nc5ccc(F)cc5)nc(N(C)C)n4)cc3)=Nc3c(N)nc(N)nc3N2)cc1` (stereo not drawn), the growth is 58.5%.

As for `O=C(NN1C(=O)/C(=C/C=C/c2ccc([N+](=O)[O-])o2)SC1=S)c1ccc(Cl)cc1`, the growth is -88.8% (active). The value for `COc1ccc(NC(=O)Cn2c3c(sc2=O)[C@H]2[C@@H](O)[C@@H](O)[C@H](O)[C@@H]2CS3)cc1` was 94.2%. `CC1(C)CC[C@]2(C(=O)O)CC[C@]3(C)C(=CCC4[C@@]5(C)C[C@@H](O)[C@@H]6OC(c7ccco7)OC[C@@]6(C)C5CC[C@]43C)C2C1` (stereo partly drawn): the growth is 20.7%.

As to `C#CCOc1ccc(/C=N/Nc2nc(-c3ccc(Cl)cc3)cs2)cc1OC`, the growth was 47.5%. `CCCCCCCCOc1cccc(S(=O)(=O)Nc2ccc(C)cc2C(=O)O)c1`: the growth was 86.5%.

For `Nc1nnc(-c2c[nH]c3ccc(Br)cc23)c(-c2c[nH]c3ncc(Br)cc23)n1`, the growth was 30.9%. On to `O=C(c1ccccc1)c1ccc2nc(-c3ccc(F)cc3)[nH]c2c1`, for which the growth is -59.7% (active). Turning to `Cn1cc(-c2cc(N)n3nc(-c4cn(C)c5ccc(Cl)cc45)cc3n2)c2ccccc21`, the growth is 100%. As for `O=C(CSc1nc2ccccc2c(=O)[nH]1)NCCN1CCCCC1`, the growth is 90.6%. Consider `CCCn1cc(-c2nc(Nc3ccc(C(=O)NCCCCNc4cccc5c4C(=O)N(C4CCC(=O)NC4=O)C5=O)cc3)nc3[nH]ccc23)cn1` (stereo not drawn), for which the growth is 27%. As for `CCOC(=O)C1=C(N)N(c2ccccc2)C2=C(C(=O)CC(C)(C)C2)C1c1ccccc1Cl` (stereo not drawn), the growth is 57.5%.

Consider `Cc1ccc(-c2nc(C#N)c(S(=O)(=O)N3CCN(S(=O)(=O)c4ccc(Cl)cc4)CC3)o2)cc1`, for which the growth is 71.2%. For the compound `O=c1[nH]c2ccc(Cl)cc2cc1CSc1nccc(-c2ccc(Cl)cc2)n1`, the growth is 33.6%. Take `CC1(C)CC[C@]2(C(=O)O)CC[C@]3(C)C(=CCC4[C@@]5(C)C[C@@H](O)[C@@H]6OC(c7ccc(F)cc7)OC[C@@]6(C)C5CC[C@]43C)C2C1` (stereo partly drawn): the growth was 8.38% (active). As to `C=C1CC[C@@H]2[C@]3(C)COC(c4ccccc4)O[C@@H]3CC[C@@]2(C)[C@@H]1C/C=C1/C(=O)OCC1OC(C)=O` (stereo partly drawn), the growth is -90.2% (active). With `Cc1cccc(Nc2nc3ccccc3nc2/C=C/c2ccc(F)cc2)c1`, the growth was 79.4%. Take `Brc1ccc(N/N=C/c2c[nH]c3ccc(Br)cc23)nc1`: the growth was -55.5% (active). On to `C=C1CC[C@@H]2[C@]3(C)COC(c4cn[nH]c4-c4ccc(C)cc4)O[C@@H]3CC[C@@]2(C)[C@@H]1C/C=C1/C(=O)OCC1O` (stereo partly drawn), for which the growth is -58.4% (active). The result for `O=C(Cn1c(/C=C/c2ccccc2)nc2ccccc2c1=O)Nc1ccc(Cl)cc1` reads 76.7%; that for `CC1(C)CC[C@]2(C(=O)O)CC[C@]3(C)C(=CCC4[C@@]5(C)C[C@@H](O)[C@@H]6OC(c7ccccc7Br)OC[C@@]6(C)C5CC[C@]43C)C2C1` (stereo partly drawn), 12.1%; that for `C=C1CCC2C3(C)COC(c4ccco4)OC3CCC2(C)C1CC(Sc1ccccc1)C1=CCOC1=O` (stereo not drawn), 7.02% (active).
